Shn3 inh set2: inhibitors of Schnurri-3 3'UTR reporter in osteoblasts; Clone20 osteoblast Shn3 3'UTR firefly luciferase, 24 h; inhibition, % at 12.5 µM; 360,000 tested, 0.52% active;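 active = mean inhibition of at least 75% with every replicate also reaching 75%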;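 also: 0% = median of neutral control wells and 100% = pilot-screen positive control compound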
aSyn 5UTR inh: MLPCN primary screen, SNCA 5' untranslated region; 300,000 tested, 0.82% active; alpha-synuclein 5'UTR reporter, inhibitor activity; AID 1813; inhibition, % (tested at 7.5 µM); in the data active = inhibition above about 60%;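 also: H4 neuroglioblastoma cells stably carrying SNCA 5'UTR luciferase fusion; 0% = DMSO wells and 100% = positive control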
Jurkat NFkB inh: inhibitors of the PMA/ionomycin-induced NF-kB reporter in Jurkat cells; inhibition, % at 4 µM; PMA/ionomycin-induced NF-kB luciferase reporter, luminescence; 330,000 tested, 0.53% active; AID 435003; in the data active = inhibition above about 50%
697 NFkB inh: lowers PMA/ionomycin-induced NF-kB signal in 697 B cells; 697 B-cell NF-kB luciferase reporter, 16 h; inhibition, % at 4 µM; 330,000 tested, 0.33% active; AID 435022; in the data active = inhibition above about 35%
TAG inh: inhibitors of triacylglycerol accumulation | AID 651582 | 230,000 tested, 0.66% active | inhibition, % at 12.5 µM | H9c2 cells, Nile Red lipid (TAG) fluorescence; cells loaded with 200 µM oleic acid;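 active = pattern-corrected inhibition of lipid staining of at least 50% with the nuclear-stain viability signal not falling by more than 50%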;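 also: 0% = DMSO wells and 100% = triacsin C control wells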
Gli-Sufu antag: Gli-Sufu pathway antagonism | Sufu-KO-LIGHT fibroblasts, Gli luciferase reporter luminescence | inhibition, % at 5 µM | 340,000 tested, 0.74% active;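 active = inhibition above about 55%, limit read from the data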;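 also: 0% = DMSO-treated cells and 100% = wells with medium but no cells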
H9c2 TAG conf: confirmation of triacylglycerol accumulation inhibitors | shares compounds with TAG inh | H9c2 lipid accumulation, Nile Red fluorescence; cells loaded with 200 µM oleic acid | inhibition, % at 12.5 µM | 990 tested, 71% active | AID 651629;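 active = mean inhibition across replicates of 40% or more; inactive = mean inhibition below 40%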;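 also: plate controls were DMSO only wells for no effect and Triacsin C treated wells for full effect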
Active calls of the source: *; . = no result shown; ! = a repeat was not active. Shown are actives, neighbours in structure and some others; about 2.3% of the full set was active somewhere.

SMILES | Shn3 inh set2 | aSyn 5UTR inh | Jurkat NFkB inh | 697 NFkB inh | TAG inh | Gli-Sufu antag | H9c2 TAG conf
COc1ccccc1NC(=O)c1ccccc1S(=O)(=O)c1ccc([N+](=O)[O-])cc1 | 1.3 | -7.1 | 3.9 | 4.3 | 53.9* | 6.3 | -10.7
COc1ccc(CCNC(=O)[C@H](C)N2C(=O)N3CCc4c([nH]c5ccccc45)[C@@]3(C)C2=O)cc1 | 59.3 | 22.6 | 8.5 | -2.2 | . | 0.2 | .
COc1ccc(NC(=O)CCN2CCN(S(=O)(=O)c3cc(Cl)ccc3OC)CC2)cc1 | . | 13.4 | 8.6 | -5.3 | -8.0 | 7.3 | .
COc1ccc(-c2nnn(CC(=O)N(CCCO)C(C(=O)NC3CCCC3)c3ccncc3)n2)cc1 (stereo not drawn) | 13.7 | -10.1 | 6.9 | -0.4 | 5.2 | 18.3 | .
CSc1nc(N(C)NC(=O)c2ccccc2)c2ccccc2n1 | 15.3 | 54.3 | 48.9 | 8.6 | 57.0* | -3.8 | 61.5*
COc1ccc(Oc2nc(-c3ccccn3)nc3ccccc23)cc1 | 20.0 | -110.2 | -7.8 | -30.3 | 62.3* | -16.3 | 53.4*
Cc1ccc(-n2nc(C)c3c(C)c(CCC(=O)Nc4ccc(CN5CCCC5)cc4)c(C)nc32)cc1 | -1.0 | 103.6* | -13.6 | -6.0 | 65.1* | 8.7 | 59.1*
CCCCc1cc(=O)oc2cc(OCC(=O)N3CCC(C(N)=O)CC3)ccc12 | -16.8 | 17.6 | 16.6 | 15.4 | . | 4.3 | .
CC(C)CNC(=O)c1coc(=O)c(Br)c1 | 1.3 | -87.3 | 10.0 | -55.0 | 60.4* | 0.9 | 16.6
COC(=O)C1=NN(C(=O)c2cccc(Br)c2)C(O)(c2ccc(Cl)cc2)C1 (stereo not drawn) | -30.4 | 17.4 | -7.1 | 2.8 | 8.7 | -5.6 | .
N#Cc1cccc(NC(=O)CCc2ccc(S(=O)(=O)N3CCOCC3)cc2)c1 | -4.4 | . | -5.8 | 17.0 | -18.6 | 5.1 | .
O=C(NC1CCCc2c1cnn2-c1ccc(F)cc1F)c1ccccn1 (stereo not drawn) | 11.4 | 4.9 | 13.8 | -15.5 | -55.2 | 3.8 | .
c1ccc(Oc2nc(-c3ccccn3)nc3ccccc23)cc1 | -25.6 | -63.7 | -19.5 | -24.6 | 72.5* | -19.1 | 50.9*
CCOc1ccccc1NC(=O)C(CC(C)C)NC(=O)C1CCCCC1 (stereo not drawn) | -2.9 | -2.4 | 9.3 | 7.8 | 50.5* | 10.0 | 35.2
CCOc1ccc(NC(=O)CN(C)C(=O)c2cc(-c3ccc(OC)cc3)nc3ccccc23)cc1OCC | 6.9 | -29.3 | 21.4 | 20.9 | 52.5* | 2.9 | 62.9*
CN(C)CCCN1c2ccccc2Sc2ccc3ccccc3c21 | -4.8 | . | . | . | 50.5* | 18.6 | 59.8*
Cc1cc(C(=O)NCC(c2cccs2)N2CCOCC2)ccc1[N+](=O)[O-] (stereo not drawn) | 1.3 | -23.0 | 14.1 | 7.5 | -14.5 | -0.8 | .
COc1ccc([C@H]2CC(=O)C=C(c3cc4ccccc4s3)C2)cc1 | -9.6 | . | -15.8 | -22.5 | . | -27.4 | .
CCS(=O)(=O)Nc1cccc(-c2ccc3nnc(C)n3n2)c1 | . | -19.2 | -10.2 | 0.6 | . | . | .
Cc1cc(C)cc(-n2c3ccc(NC(=O)Cc4cccc5ccccc45)cc3c(=O)n2C)c1 | 14.0 | . | . | . | 50.9* | . | 49.6*
CCOC(=O)C1CCN(C(=O)c2ccccc2NC(=O)c2ccc(Br)cc2)CC1 | -14.5 | -11.6 | -5.2 | 16.5 | . | -7.8 | .
O=C1N=C(N2CCOCC2)S/C1=C/c1ccc(-c2ccc(F)cc2)o1 | 5.5 | -44.2 | -9.7 | 18.4 | 66.1* | 27.8 | 41.6*
COC(=O)C1=C(C)N(Cc2ccccc2)C(=NCc2ccc(OC)cc2)N[C@H]1c1ccccc1 | 4.4 | . | 3.2 | 8.3 | 56.3* | 28.7 | 17.0
CC1CN(Cc2nc3c(c(=O)[nH]c(=O)n3C)n2CC(N)=O)CC(C)O1 (stereo not drawn) | -9.4 | 1.9 | 4.1 | 10.4 | 7.5 | 0.8 | .
COC(=O)[C@]1(Cc2ccccc2)N[C@H](CN(C)C(C)=O)[C@@H]2C(=O)N(C)C(=O)[C@@H]21 | -11.2 | . | -2.8 | 6.3 | -1.8 | -0.2 | .
SMILES | Shn3 inh set2 | aSyn 5UTR inh | Jurkat NFkB inh | 697 NFkB inh | TAG inh | Gli-Sufu antag | H9c2 TAG conf
Cc1ccccc1OCCNc1cc(N2CC(C)NC(C)C2)ccc1[N+](=O)[O-] (stereo not drawn) | -4.0 | -37.3 | 9.2 | 13.2 | 56.2* | 24.3 | 62.1*
Cc1ccccc1NC(=O)CSc1nc(Nc2ccccc2)nc(N2CCOCC2)n1 | 3.3 | 27.7 | 9.7 | 16.5 | 53.7* | 15.2 | 46.1*
COC(=O)N/N=C/c1cc(Br)ccc1O | 14.9 | -18.8 | -7.1 | -2.2 | 1.9 | 9.5 | .
CC1=C(C(=O)N(C)C)CC(CC(=O)NCc2cccc3ccccc23)C(=O)N1Cc1ccccc1 (stereo not drawn) | -4.9 | . | . | . | 3.6 | . | .
Cc1cnc(C(=O)OCC(=O)N2c3ccccc3CC2C)cn1 (stereo not drawn) | -22.3 | 22.0 | 4.1 | 22.2 | -1.2 | 5.8 | .
O=C(c1cccs1)N1CCc2c([nH]c3ccccc23)C1c1ccccn1 (stereo not drawn) | -10.0 | -24.8 | 5.6 | 17.3 | -12.7 | 1.8 | .
COc1ccc(N=C2C(=Nc3ccc(OC)cc3)N(c3ccc(OC)cc3)C(=S)N2C(=O)c2ccc(OC)cc2)cc1 | -23.5 | -8.8 | -7.9 | 11.6 | 54.2* | -25.0 | 99.1*
Oc1ccc(Nc2nc(NCC3CCCO3)c3ccccc3n2)cc1 (stereo not drawn) | 48.5 | -31.0 | 4.5 | -2.6 | 50.3* | 17.5 | 24.8
COC(=O)c1ccccc1S(=O)(=O)C(C)(C)C | -4.7 | -12.5 | -1.2 | 15.8 | -16.7 | 10.9 | .
CC(=O)Nc1cccc(NS(=O)(=O)c2c(C)noc2C)c1 | -4.1 | . | 10.2 | -9.2 | 6.0 | -14.5 | .
Cc1c(C#N)c(O)n(CCO)c(=O)c1N=Nc1ccc2c(c1)COC2=O | -2.8 | -4.5 | 2.9 | 10.7 | 84.7* | 1.4 | 93.5*
CCOC(=O)c1c(C)[nH]c(C)c1S(=O)(=O)N(C)CC(=O)Nc1cc(C)ccc1OC | 25.4 | -5.4 | 1.4 | 4.3 | . | 7.7 | .
COc1cc2c(cc1OC)C(C)N(C(=O)c1cc3c(C)cc(C)cc3[nH]1)CC2 (stereo not drawn) | 40.3 | 42.4 | 38.8 | -5.9 | 54.0* | 0.9 | 59.0*
CC(=O)O[C@H]1C[C@@]2(C)[C@@H](C[C@@H](O)[C@H]3[C@@]4(C)CC[C@@H](O)[C@@H](C)[C@@H]4CC[C@@]32C)/C1=C(\CCC=C(C)C)C(=O)O | 12.5 | -3.1 | 7.9 | 10.6 | 60.6*! | 10.1 | 55.6*
O=C(CSc1nc(N2CCCCC2)nc(N2CCCCC2)n1)N1CCN(c2ccccc2)CC1 | 43.6 | 31.3 | . | . | 60.2* | -1.8 | 27.4
O=C1C(Cl)=C(NCCc2ccccc2)C(=O)N1CCc1ccccc1 | -31.9 | -50.9 | -13.8 | -24.6 | -100.4 | -39.1 | .
O=C(N/N=C/C(Br)=C/c1ccccc1)c1n[nH]c2c1CCC2 | 77.4 | -19.4 | -8.1 | -57.2 | . | 9.4 | .
Cn1nnnc1Sc1ncnc2scc(-c3cccc(S(C)(=O)=O)c3)c12 | 60.3 | . | -12.4 | -10.6 | 59.8* | 12.6 | 56.8*
O=C(CSc1nnc(-c2ccccc2F)n1C1CCCCC1)N1CCCC1 | -13.2 | -12.6 | -2.0 | -35.5 | 18.0 | 4.6 | .
Fc1ccc(Oc2nc(-c3ccccn3)nc3ccccc23)cc1 | 0.0 | -94.6 | -10.0 | -35.4 | 56.3* | -28.8 | 42.2*

From PubChem BioAssay
